Laboratory results: ChEMBL document CHEMBL3988442, “University of Dundee, Small-Polar-MMV Screening Library” (2021)
For some of these results: Potency and affinity values are given separately.

What was measured:
Parameters in all cases: scale not given: direction of the effect not stated beside the values
[1] = molecular target: Protein translocase subunit SecA (Escherichia coli (strain K12)) (UniProt P10408); assay: Assay to Identify E. coli SecA ATPase Inhibitors; format: functional; conditions: 30 µM
Protein translocase subunit SecA (Escherichia coli (strain K12)), sequence (P10408 whole entry): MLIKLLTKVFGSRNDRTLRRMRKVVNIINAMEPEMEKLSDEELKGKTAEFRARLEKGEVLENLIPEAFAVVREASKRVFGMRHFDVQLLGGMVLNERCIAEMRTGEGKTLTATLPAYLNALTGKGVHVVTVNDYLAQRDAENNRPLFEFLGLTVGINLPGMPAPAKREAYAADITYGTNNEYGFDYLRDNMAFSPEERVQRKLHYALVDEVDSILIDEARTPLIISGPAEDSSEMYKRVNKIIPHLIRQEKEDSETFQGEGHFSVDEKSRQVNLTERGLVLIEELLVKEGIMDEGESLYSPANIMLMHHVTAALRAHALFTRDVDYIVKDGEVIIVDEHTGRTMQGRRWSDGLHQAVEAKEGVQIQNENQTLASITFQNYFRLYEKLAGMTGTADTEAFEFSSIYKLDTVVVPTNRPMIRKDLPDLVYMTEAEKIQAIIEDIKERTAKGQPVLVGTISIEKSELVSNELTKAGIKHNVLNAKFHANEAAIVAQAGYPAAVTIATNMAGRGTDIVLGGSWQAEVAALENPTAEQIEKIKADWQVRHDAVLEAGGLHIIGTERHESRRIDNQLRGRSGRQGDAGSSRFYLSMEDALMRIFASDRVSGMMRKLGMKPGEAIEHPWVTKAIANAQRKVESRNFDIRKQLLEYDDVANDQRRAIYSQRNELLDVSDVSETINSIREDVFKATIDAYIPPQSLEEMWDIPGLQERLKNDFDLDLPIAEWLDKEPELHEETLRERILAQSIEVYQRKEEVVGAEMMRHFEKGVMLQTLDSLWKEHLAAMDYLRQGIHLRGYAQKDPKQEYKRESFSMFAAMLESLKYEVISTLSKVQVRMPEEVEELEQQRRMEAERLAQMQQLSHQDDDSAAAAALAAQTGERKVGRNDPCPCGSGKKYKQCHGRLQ

[2] = molecular target: T1, Ubiquitin-activating enzyme e1, putative (Leishmania donovani (strain BPK282A1)) (UniProt E9BSI1); assay: Leishmania donovani Ubiquitin Activating Enzyme (LdE1); format: functional; conditions: 30 µM
T1 sequence (whole entry): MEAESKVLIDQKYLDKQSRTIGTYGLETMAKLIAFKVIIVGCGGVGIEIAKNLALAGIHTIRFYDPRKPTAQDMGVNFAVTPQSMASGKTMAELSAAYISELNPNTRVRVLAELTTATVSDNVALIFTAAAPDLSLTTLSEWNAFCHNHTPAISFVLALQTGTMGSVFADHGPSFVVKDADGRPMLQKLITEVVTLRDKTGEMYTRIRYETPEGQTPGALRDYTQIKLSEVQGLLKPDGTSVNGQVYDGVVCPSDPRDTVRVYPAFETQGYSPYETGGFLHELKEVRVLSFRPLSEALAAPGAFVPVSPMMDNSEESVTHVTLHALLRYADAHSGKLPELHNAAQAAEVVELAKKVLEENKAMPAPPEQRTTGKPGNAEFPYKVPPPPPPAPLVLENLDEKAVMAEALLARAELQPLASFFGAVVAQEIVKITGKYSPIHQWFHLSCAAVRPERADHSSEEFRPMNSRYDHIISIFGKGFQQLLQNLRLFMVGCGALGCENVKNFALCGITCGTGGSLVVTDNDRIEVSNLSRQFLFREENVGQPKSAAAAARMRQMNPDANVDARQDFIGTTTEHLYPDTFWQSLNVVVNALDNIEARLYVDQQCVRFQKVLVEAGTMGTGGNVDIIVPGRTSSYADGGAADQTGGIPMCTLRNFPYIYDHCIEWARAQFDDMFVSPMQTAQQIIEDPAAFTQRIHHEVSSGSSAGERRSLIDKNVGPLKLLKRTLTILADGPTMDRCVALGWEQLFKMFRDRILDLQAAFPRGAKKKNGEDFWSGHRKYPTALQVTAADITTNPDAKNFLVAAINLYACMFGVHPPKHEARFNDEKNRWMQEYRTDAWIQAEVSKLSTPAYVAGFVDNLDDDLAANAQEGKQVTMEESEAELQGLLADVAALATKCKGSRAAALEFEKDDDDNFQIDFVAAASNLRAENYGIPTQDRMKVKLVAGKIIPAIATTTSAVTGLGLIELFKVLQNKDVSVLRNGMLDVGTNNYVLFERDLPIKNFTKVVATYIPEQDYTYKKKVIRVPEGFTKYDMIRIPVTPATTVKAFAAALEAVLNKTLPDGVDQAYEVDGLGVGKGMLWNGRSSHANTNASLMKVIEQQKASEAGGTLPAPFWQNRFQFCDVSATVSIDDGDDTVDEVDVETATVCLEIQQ

[3] = molecular target: AMP-activated protein kinase, AMPK (Homo sapiens) (UniProt P54646+O43741+P54619+Q9UGJ0+Q9Y478+Q13131+Q9UGI9); assay: AMP-dependent Kinase enzyme assay. An in vitro enzyme assay that detects ADP turnover that is directly proportional to AMPK activity. This uses naive AMPK that is activated during the assay with MK-8722; format: functional; conditions: 30 µM
[4] = molecular target: Sialic acid-binding Ig-like lectin 9 (Homo sapiens) (UniProt Q9Y336); assay: Hs-Siglec9 ALPHAscreen SOP 20170721; conditions: 10 µM
Sialic acid-binding Ig-like lectin 9 (Homo sapiens), sequence (Q9Y336 whole entry): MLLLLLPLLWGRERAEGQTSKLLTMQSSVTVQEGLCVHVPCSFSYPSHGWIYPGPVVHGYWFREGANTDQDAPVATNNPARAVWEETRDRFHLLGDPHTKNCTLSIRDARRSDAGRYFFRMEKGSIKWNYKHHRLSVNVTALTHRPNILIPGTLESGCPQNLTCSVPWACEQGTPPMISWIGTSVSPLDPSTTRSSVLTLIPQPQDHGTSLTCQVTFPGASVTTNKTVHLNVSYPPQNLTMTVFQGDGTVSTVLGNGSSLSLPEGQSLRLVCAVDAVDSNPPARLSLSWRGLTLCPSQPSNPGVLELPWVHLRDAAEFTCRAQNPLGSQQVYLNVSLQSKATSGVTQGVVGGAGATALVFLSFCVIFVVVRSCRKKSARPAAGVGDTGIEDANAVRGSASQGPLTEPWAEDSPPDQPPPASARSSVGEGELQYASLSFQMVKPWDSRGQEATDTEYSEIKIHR

Trypanosoma cruzi = assay: Trypanosoma cruzi phosphomannomutase and mannose-1-phosphate guanylyltransferase assay; format: functional; conditions: 10 µM
[5] = molecular target: T2, Arginase-2, mitochondrial (Homo sapiens) (UniProt P78540); assay: in vitro enzyme assay to detect the production of urea directly proportional to the activity of Arginase II; format: functional; conditions: 33.3 µM; note: in the data most compounds retested in dose-response had high values
T2 sequence (whole entry): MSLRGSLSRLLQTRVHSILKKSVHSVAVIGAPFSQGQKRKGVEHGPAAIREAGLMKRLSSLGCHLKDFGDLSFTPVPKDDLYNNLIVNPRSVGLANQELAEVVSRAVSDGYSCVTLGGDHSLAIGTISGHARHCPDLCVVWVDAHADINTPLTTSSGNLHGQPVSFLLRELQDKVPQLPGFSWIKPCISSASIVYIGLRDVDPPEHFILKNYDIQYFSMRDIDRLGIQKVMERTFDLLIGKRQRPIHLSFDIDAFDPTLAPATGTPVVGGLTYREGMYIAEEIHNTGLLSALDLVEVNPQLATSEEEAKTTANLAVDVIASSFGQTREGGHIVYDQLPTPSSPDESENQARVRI

[6] = molecular target: T3, Proteasome subunit beta (Trypanosoma cruzi) (UniProt O96673); assay: Trypanosoma cruzi proteasome chymotrypsin-like activity (TcProtChymo) assay.; note: in the data most compounds retested in dose-response had high values; format: functional; conditions: 9.37 µM
T3 sequence (whole entry): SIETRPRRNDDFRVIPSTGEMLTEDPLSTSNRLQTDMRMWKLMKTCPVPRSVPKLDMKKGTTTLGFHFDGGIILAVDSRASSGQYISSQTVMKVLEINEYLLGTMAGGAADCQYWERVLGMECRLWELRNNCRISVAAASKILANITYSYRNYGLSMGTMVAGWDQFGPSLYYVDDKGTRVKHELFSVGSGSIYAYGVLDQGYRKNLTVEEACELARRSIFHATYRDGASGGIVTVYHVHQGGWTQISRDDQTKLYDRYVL

Homo sapiens = species on record: Homo sapiens; assay: To identify inhibition of the IFN signalling (Jak-Stat) pathway via expression of an eGFP reporter gene under the control of an IFN-stimulated response element (ISRE) containing MxA promoter.; format: functional; conditions: 30 µM
[7] = molecular target: T4, Tyrosyl-tRNA synthetase, putative (Trypanosoma cruzi (strain CL Brener)) (UniProt Q4DSP6); assay: Trypanosoma cruzi tyrosyl tRNA synthetase (TcYRS) _High Tyrosine SOP; format: functional; conditions: 30 µM; note: in the data most compounds retested in dose-response had high values
T4 sequence (whole entry): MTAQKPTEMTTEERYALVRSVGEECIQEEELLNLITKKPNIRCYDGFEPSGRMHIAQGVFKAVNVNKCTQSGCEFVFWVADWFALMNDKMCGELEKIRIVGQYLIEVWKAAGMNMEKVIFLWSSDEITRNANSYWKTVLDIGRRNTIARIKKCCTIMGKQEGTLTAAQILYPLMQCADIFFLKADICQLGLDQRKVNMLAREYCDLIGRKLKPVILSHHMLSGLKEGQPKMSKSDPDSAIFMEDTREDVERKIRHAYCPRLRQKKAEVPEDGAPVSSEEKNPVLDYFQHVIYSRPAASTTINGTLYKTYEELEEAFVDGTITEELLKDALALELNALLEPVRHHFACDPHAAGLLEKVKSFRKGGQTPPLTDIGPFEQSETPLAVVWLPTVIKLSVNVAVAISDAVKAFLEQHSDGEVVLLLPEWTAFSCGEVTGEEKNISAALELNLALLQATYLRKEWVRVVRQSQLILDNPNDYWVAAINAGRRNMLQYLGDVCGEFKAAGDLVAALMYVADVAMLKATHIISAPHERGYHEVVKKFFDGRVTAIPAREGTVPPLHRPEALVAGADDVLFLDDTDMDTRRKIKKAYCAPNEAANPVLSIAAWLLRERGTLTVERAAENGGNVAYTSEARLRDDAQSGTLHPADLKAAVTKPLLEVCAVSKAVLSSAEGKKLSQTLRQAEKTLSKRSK

[8] = molecular target: T4, Tyrosyl-tRNA synthetase, putative (Trypanosoma cruzi (strain CL Brener)); assay: Trypanosoma cruzi tyrosyl tRNA synthetase (TcYRS) SOP; format: functional; conditions: 30 µM
[9] = molecular target: Chromo domain-containing protein 1 (Saccharomyces cerevisiae (strain ATCC 204508 / S288c) (Baker's yeast)) (UniProt P32657); assay: ScCHD-1 Enzyme Inhibition Assay; format: functional; conditions: 30 µM; note: in the data most compounds retested in dose-response had high values
Chromo domain-containing protein 1 (Saccharomyces cerevisiae (strain ATCC 204508 / S288c) (Baker's yeast)), sequence (P32657 whole entry, the tested form may be a part): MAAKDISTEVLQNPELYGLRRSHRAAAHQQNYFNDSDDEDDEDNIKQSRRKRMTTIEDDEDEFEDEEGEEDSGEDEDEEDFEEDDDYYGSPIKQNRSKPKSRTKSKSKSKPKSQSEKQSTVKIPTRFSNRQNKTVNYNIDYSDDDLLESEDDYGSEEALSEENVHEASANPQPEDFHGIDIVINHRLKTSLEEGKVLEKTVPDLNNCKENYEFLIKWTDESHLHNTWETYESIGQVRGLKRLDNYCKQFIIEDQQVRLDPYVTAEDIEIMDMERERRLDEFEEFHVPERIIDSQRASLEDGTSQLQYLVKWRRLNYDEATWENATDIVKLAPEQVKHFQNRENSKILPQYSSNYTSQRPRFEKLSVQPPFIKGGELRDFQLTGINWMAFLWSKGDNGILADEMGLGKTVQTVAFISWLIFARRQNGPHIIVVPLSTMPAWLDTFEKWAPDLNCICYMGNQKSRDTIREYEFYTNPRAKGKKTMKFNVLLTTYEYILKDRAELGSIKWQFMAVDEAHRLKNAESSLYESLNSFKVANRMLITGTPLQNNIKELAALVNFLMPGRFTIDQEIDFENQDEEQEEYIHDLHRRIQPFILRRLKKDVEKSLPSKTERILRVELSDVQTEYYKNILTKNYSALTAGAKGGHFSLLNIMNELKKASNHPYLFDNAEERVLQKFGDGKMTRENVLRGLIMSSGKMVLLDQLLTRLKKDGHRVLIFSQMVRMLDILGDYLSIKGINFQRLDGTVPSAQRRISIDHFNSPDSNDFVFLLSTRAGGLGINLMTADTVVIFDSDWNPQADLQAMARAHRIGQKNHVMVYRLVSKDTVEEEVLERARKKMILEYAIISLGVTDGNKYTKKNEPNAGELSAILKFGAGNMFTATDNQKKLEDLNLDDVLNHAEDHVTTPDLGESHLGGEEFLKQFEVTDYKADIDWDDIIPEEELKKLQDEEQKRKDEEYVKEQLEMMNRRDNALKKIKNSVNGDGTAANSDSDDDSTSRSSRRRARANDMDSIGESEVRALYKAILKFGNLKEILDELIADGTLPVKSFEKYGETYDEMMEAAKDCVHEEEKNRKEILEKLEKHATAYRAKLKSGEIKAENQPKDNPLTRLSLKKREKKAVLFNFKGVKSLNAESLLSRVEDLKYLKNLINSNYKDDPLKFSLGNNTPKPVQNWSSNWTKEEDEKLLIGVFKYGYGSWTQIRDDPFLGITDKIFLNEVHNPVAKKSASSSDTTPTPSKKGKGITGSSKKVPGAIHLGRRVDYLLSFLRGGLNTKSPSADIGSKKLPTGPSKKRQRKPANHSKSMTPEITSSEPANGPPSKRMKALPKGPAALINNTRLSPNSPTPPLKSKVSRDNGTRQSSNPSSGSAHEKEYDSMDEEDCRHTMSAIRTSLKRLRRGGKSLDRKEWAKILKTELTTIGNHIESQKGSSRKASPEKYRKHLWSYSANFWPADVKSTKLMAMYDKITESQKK

Row | Structure (SMILES) | Percent Effect [1] [%] | Percent Effect [2] [%] | Percent Effect [3] [%] | Percent Effect [4] [%] | Percent Effect (Trypanosoma cruzi) [%] | Percent Effect [5] [%] | Percent Effect [6] [%] | Percent Effect (Homo sapiens) [%] | Percent Effect [7] [%] | Percent Effect [8] [%] | Percent Effect [9] [%]
1 | COc1ccc(-c2nc(CN3CC(n4cc(C)cn4)C3)no2)cc1 | -4.92 | 10.4 | -1.25 | 16.8 | 4.03 | 88.3 | 12 | 12.7 | 6.45 | 21 | -9.02
2 | O=C1N(Cc2cccc(F)c2F)CCCC1(O)CNC1CCCC1 (stereo unspecified) | -6.14 | 16 | -3.79 | 22.4 | 5.55 | 7.29 | 4.36 | 4.41 | 3.83 | 6.17 | 97.3
3 | Cc1ccc2c(c1)C1(CC2)CCN(c2nncs2)CC1 | -0.497 | 0 | 5.45 | 1.98 | 1.59 | 3.59 | 7.28 | 20.4 | 6.25 | 11.1 | 5.12
4 | O=c1oc(-c2cccs2)nn1CC(O)c1ccccc1 (stereo unspecified) | -3.18 | 8 | -5.55 | 2.71 | 0.292 | -27.6 | 5.58 | 7.94 | 10.4 | 16.1 | -4.32
5 | CN(Cc1nnc2n1CCC2)C(=O)NCCc1ccc2c(c1)OCO2 | -3.06 | 21.6 | -5.22 | -0.223 | -5.38 | -2.4 | 10.6 | 18.3 | 7.39 | 16.1 | -6.24
6 | Cc1cnn(CC2CCCN2Cc2nc3ccccc3nc2C)c1 (stereo unspecified) | -2.22 | 0 | 0.154 | 1.31 | 4.41 | 1.47 | 10.4 | 9.09 | 0 | 7.06 | -12.8
7 | COc1ccc(C(=O)N2Cc3c(Cn4ccnc4)nn(C)c3C2)cc1 | -2.78 | 8 | 5.76 | -5.42 | 3.15 | -1.63 | 12.1 | 7.14 | 5.32 | 11.5 | -3.95
8 | CN(C)C(=O)C1CN(Cc2c[nH]cn2)CCN(C2CCOCC2)C1 (stereo unspecified) | -7.04 | 12.2 | 8.74 | 1.93 | 0.198 | 8.12 | 6.24 | 15.9 | 6.45 | 16.9 | -11.5
9 | O=C(CN1CCOC(Cn2cccn2)C1)NCCc1ccc(F)cc1 (stereo unspecified) | -2.6 | 2.7 | -6.61 | -1.28 | -3.25 | -0.554 | 7.18 | 5.31 | -0.99 | 1.22 | 13.8
10 | COc1cc(C)nc(N2CCN(C(=O)c3ccc(Cl)o3)CC2)n1 | -3.23 | 2.7 | -4.07 | -1.86 | 2.17 | -0.802 | -3.06 | -0.0966 | 2.46 | 3.7 | 1.52
11 | O=C(COc1ccc2c(c1)CCC2)N1CCOCC1c1ncon1 (stereo unspecified) | -2.91 | 2.7 | -3.96 | -4.39 | -4.62 | 1.2 | -1.62 | 13.6 | 4.43 | 6.17 | -2.72
